By ΔTm is commonly meant the shift of the melting midpoint relative to a reference.

Several values for one entry are separate records, joined by “and”; a condition that tells them apart may be missing. Identical values can stand only once.

Test [1] has as its target Bromodomain-containing protein 4 (Homo sapiens) (UniProt O60885). The settings on record: Compound concentration 20.0 uM, Protein concentration 2.0 uM, Result type QC Liability.
Test [2] deals with T1, Transcription intermediary factor 1-alpha (Homo sapiens) (UniProt O15164).
T1 sequence (whole entry): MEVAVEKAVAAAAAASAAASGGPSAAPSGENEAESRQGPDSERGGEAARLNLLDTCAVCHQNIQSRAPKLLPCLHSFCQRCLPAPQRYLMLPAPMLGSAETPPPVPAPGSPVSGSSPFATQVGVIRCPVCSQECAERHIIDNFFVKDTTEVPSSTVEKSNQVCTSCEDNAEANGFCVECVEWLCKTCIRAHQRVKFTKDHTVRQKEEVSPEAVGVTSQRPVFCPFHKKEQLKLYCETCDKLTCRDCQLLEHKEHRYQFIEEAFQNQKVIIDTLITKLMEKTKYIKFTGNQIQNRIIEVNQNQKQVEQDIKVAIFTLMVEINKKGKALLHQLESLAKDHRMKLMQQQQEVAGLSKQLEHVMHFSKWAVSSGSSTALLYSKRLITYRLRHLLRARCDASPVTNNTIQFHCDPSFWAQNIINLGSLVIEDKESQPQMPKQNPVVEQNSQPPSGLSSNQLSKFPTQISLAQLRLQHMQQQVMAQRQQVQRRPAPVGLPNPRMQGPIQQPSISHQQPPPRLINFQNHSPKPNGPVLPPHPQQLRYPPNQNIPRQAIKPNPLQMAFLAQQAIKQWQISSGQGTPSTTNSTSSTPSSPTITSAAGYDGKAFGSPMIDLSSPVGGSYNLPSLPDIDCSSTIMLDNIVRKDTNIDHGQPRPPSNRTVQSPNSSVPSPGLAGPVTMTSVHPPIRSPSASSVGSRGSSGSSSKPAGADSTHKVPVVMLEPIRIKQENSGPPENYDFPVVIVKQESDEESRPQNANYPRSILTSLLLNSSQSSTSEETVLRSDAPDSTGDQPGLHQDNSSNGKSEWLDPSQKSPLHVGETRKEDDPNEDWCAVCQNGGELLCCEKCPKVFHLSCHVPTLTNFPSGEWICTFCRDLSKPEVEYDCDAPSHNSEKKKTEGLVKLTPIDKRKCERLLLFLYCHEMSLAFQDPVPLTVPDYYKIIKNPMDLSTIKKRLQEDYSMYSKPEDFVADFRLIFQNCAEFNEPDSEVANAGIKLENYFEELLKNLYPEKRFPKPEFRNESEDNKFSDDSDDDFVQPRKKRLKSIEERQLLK
The settings on record: Compound concentration 20.0 uM, Protein concentration 2.0 uM, Result type QC Liability.

Take `Cc1ccc(NC(=O)c2ccc(CN3CC[C@H](N(C)C)C3)c(C(F)(F)F)c2)cc1Nc1nccc(-c2cncnc2)n1`: the ΔTm in test [1] was -1.21 °C; in test [2] it was -0.69 °C.
For the compound `COc1c(OCCCN2CCOCC2)ccc2c1N=C(NC(=O)c1cnc(N)nc1)N1CCN=C21`, the values for the ΔTm in test [1] and in test [2] were -0.74 °C and -2.86 °C, respectively.
The matching figures for `Cc1cc(C)nc(Nc2ncc(C(=O)NCCc3c(C)[nH]c4ccccc34)cn2)c1`: -0.8 °C and -1.3 °C.
The matching figures for `Cc1cc(-c2ccnc(Nc3cnn(C)c3)n2)ccc1CNC(=O)N1CC(OC(C)C)C1`: -2.36 °C and 0.22 °C.
The matching figures for `C[C@H](CCOc1cccc(CC(=O)O)c1)N(Cc1cccc(C(F)(F)F)c1Cl)CC(c1ccccc1)c1ccccc1`: -6.66 °C and -0.56 °C.
As to `COc1ncc(-c2cc(-c3ncc(CN4C[C@@H](C)O[C@@H](C)C4)o3)c3cn[nH]c3c2)cc1NS(C)(=O)=O`, the ΔTm is 0.37 °C in test [1] and -1.87 °C in test [2].
Consider `CCO[C@H](COc1ccc(C(F)(F)F)cc1)CSc1ccc(OCC(=O)O)c(C)c1`, for which the figures for the thermal shift (ΔTm) in test [1] and in test [2] were -2.72 °C and -3.26 °C, respectively.
The matching figures for `COc1cc(-c2cn(C)c(=O)c3cnccc23)cc(OC)c1CN(C)C`: -0.83 °C and 0.37 °C.
Taken in the same sequence, the figures for `COCCNC1CCC(Nc2cc(-c3csc(NCC4(C#N)CCOCC4)n3)c(Cl)cn2)CC1` (stereo unspecified) were -0.18 °C and -2.77 °C.
For `Cc1ncsc1-c1ccc(CNC(=O)[C@@H]2C[C@@H](O)CN2C(=O)[C@@H](NC(=O)CCCCNC(=O)c2ccc(-c3ccc(N4CCN(C)CC4)c(NC(=O)c4c[nH]c(=O)cc4C(F)(F)F)c3)cc2)C(C)(C)C)cc1`, the shift in melting temperature (ΔTm) is -6.12 °C in test [1] and -1.25 °C in test [2].
The matching figures for `O=C(Nc1ccc(OC(F)(F)Cl)cc1)c1cnc(N2CC[C@@H](O)C2)c(-c2cc[nH]n2)c1`: 0 °C and -3.05 °C.
The matching figures for `O=C(CNC(=O)c1ccc(-c2ccccc2)cc1)NC1CCCc2ccccc21` (stereo unspecified): -5.93 °C and 2.55 °C.
Taken in the same sequence, the figures for `O=C(NC1CCNCC1)c1n[nH]cc1NC(=O)c1c(Cl)cccc1Cl` were -0.14 °C and -1.34 °C.
As to `CCN(C(=O)c1cc(F)ccc1Oc1cncnc1N1CC2(CCN(C[C@H]3CC[C@H](NS(=O)(=O)CC)CC3)CC2)C1)C(C)C`, the ΔTm is -1.64 °C in test [1] and -1.14 °C in test [2].
Taken in the same sequence, the figures for `O=C1Nc2ccc(C(=O)c3ccco3)cc2C1=Cc1cc(Cl)c(O)c(Cl)c1` were 0.79 °C and -3.45 °C.
In the case of `CC(C)N(CCCCOCC(=O)O)c1cnc(-c2ccccc2)c(-c2ccccc2)n1`, the ΔTm was -1.87 °C in test [1] and -0.66 °C in test [2].
The matching figures for `CC(=O)N(CCN(C)C)c1ccc(N/C(=C2\C(=O)Nc3cc(Cl)ccc32)c2ccccc2)cn1`: -1.57 °C and -4.13 °C.
`Nc1c(CC(=O)O)cccc1C(=O)c1ccc(Br)cc1`: the thermal shift (ΔTm) in test [1] was -0.6 °C; in test [2], -0.77 °C.
As to `CNC(=O)c1ccc(C)c(-n2c(C)cc(OCc3ccc(F)cc3F)c(Br)c2=O)c1`, the ΔTm in test [1] was -1.55 °C; in test [2], -2.58 °C.
Consider `CCCCC/C=C/C=C1/C(=O)C=C[C@@H]1C/C=C\CCCC(=O)O`, for which the values for the ΔTm in test [1] and in test [2] were -4.89 °C and -1.14 °C, respectively.
Taken in the same sequence, the figures for `c1ccc2c(-c3coc4cc(-c5ccc(N6CCNCC6)cc5)cnc34)ccnc2c1` were -1.89 °C and -2.14 °C.
Taken in the same sequence, the figures for `COc1c(-c2cn(C3CCC(=O)NC3=O)nn2)csc1C(=O)N1CCCC1` (stereo unspecified) were -0.9 °C and -2.25 °C.
Taken in the same sequence, the figures for `Cn1cc(-c2ccc(-c3cncc(Cl)c3N3CCC4(CCNC4=O)CC3)cc2)cn1` were 0.07 °C and -2 °C.
As to `CN[C@@H](C)C(=O)N[C@H](C(=O)N1CCC[C@H]1C(=O)Nc1sc(-c2ncco2)nc1-c1ccccc1)C1CCCCC1`, the results for the ΔTm in test [1] and in test [2] were -2.68 °C and -2.9 °C, respectively.
On to `CN(C)c1ccc(-c2cc3ncccc3c(OCCCCO)n2)cc1`, for which the values for the thermal shift (ΔTm) in test [1] and in test [2] were -2.64 °C and -3.64 °C, respectively.
The matching figures for `CC(C)c1cnn2c(NCc3ccccc3)cc(NCCCCCCN)nc12`: 0.76 °C and -3.25 °C.
The matching figures for `CC1(C)CCC(CN2CCN(c3ccc(C(=O)NS(=O)(=O)c4ccc(NCC5CCOCC5)c([N+](=O)[O-])c4)c(Oc4cnc5[nH]ccc5c4)c3)CC2)=C(c2ccc(Cl)cc2)C1`: -1.82 °C and -1.45 °C.
The matching figures for `CS(C)(=O)=Nc1ccc(-c2ccc(-c3nc4[nH]c(O[C@@H]5CO[C@H]6[C@@H]5OC[C@H]6O)nc4cc3Cl)cc2)cc1`: 1.46 °C and 0.39 °C.
Take `O=C(Nc1ccnc(NC(=O)C2CC2)c1)c1c(Cl)cccc1Cl`: the thermal shift (ΔTm) in test [1] was -1.81 °C; in test [2] it was -3.69 °C.
As for `COCc1c(-c2cc3cc(C)cc(OC)c3s2)c2c(N)ncnn2c1CN[C@@H]1CCNC1=O`, the figures for the ΔTm in test [1] and in test [2] were 1.53 °C and 0.22 °C, respectively.
The matching figures for `CNC(=O)c1ccc2c(c1)NC(=O)/C2=C(\Nc1ccc(CN2CCCCC2)cc1)c1ccccc1`: -3.03 °C and -3 °C.
For `CCS(=O)(=O)c1cc2cc(C[C@@](O)(CC(C)(C)c3ccc(F)cc3C(N)=O)C(F)(F)F)[nH]c2cn1`, the ΔTm is 0.67 °C and -0.3 °C in test [1]; 0.3 °C and -2.64 °C in test [2].
Consider `O=C(O)c1cc(-c2ccccc2)ccc1O`, for which the shift in melting temperature (ΔTm) in test [1] was -1.31 °C; in test [2], -1.78 °C.
For the compound `CC[C@H](Nc1c(C#N)c(-c2ccc(-c3cccc(C)c3F)cc2)nc2cnccc12)C(=O)O`, the thermal shift (ΔTm) in test [1] was -2.07 °C; in test [2], -1.52 °C.
As to `O=C(O)CCCCN(CCc1ccccc1OCc1ccc(CCc2ccccc2)cc1)Cc1ccc(C(=O)O)cc1`, the ΔTm in test [1] was -0.88 °C; in test [2], 0.09 °C.
Taken in the same sequence, the figures for `CN(C)CCCN1c2ccccc2Sc2ccc(Cl)cc21` were -1.94 °C and -3.45 °C.
Take `O=C(NCCN1CCOCC1)c1ccc2nn(CCOc3ccc(Cl)cc3)cc2c1`: the values for the shift in melting temperature (ΔTm) in test [1] and in test [2] were 0.04 °C and 0.35 °C, respectively.
The matching figures for `CC(=O)Nc1c(F)cc(C(=O)N[C@H]2CC[C@H](O)CC2)cc1O[C@@H](C)c1ccccc1`: -1.18 °C and -0.63 °C.

The record behind these values is ChEMBL document CHEMBL5308504, “Tm Shift (DSF) assay results for EUbOPEN Chemogenomics Library” (2023).
